Measurements as given in PubChem BioAssay (Tox21).
“And” between values parts separate entries of the source, which are not always exact repeats. Equal values may be shown once. Records with an inconclusive call do not appear. The source made the active and inactive calls. Unless noted, calls come from the whole dose curve; as a rule, active = well fitted curve in the direction sought with a large enough effect in the repeat runs; inconclusive = weak or mixed curves; inactive = no such curve, though single readings can be large; an effect the other way counts as inactive or inconclusive.

What was measured:
[1] = qHTS assay to identify small molecule agonists of the hypoxia (HIF-1) signaling pathway - cell viability counter screen (AID 1224844; calls by dose curve; note: nearly all actives have a fitted effect of over 50% in size)
Summary of the method: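 Cytotoxicity was measured in parallel with the HRE-driven beta-lactamase readout: after 17 hrs of compound exposure at 37C, HRE-bla ME-180 cells received CellTiter-Glo and luminescence was recorded 30 min later.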

[2] = qHTS assay to identify small molecule agonists of H2AX (AID 1224845; active = well fitted activation curve with a large enough effect in the signal ratio in the repeat runs, not every such curve was filed as active; the % refers to the signal ratio)
Summary of the method: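 Wild-type CHO-K1 cells, plated overnight, exposed 3hr at 37C to 15 concentrations (0.76% DMSO final). Lysed, then HTRF anti-pH2AX (S139) cryptate and anti-H2AX-d2 antibodies, 24 hr room temperature; 665/620 nm emission read.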

[3] = qHTS assay to identify small molecule agonists of the hypoxia (HIF-1) signaling pathway (AID 1224846; active = well fitted activation curve with a large enough effect in the signal ratio in the repeat runs, not every such curve was filed as active; the % refers to the signal ratio)
Summary of the method: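 Compounds from the Tox21 10K library, dissolved in DMSO, are tested for induction of a hypoxia response element–controlled beta-lactamase reporter in ME-180 cells. Exposure lasts 17 hrs at 37C after a 5 hr settling period, followed by CCF4-AM FRET substrate.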

[4] = qHTS assay to identify small molecule agonists of H2AX - cell viability counter screen (AID 1224847; calls by dose curve; note: top concentration of the series differs between compounds; nearly all actives have a fitted effect of over 30% in size)
Summary of the method: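 Cytotoxicity counter screen in wild-type CHO-K1 cells: a 3 hr compound treatment at 37C across 15 concentrations, followed by CellTiter-Glo luminescence to gauge viable cells.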

[5] = qHTS assay to identify small molecule antagonists of the estrogen related receptor (ERR) signaling pathway from Tox21 library (AID 1224848); note: nearly all actives have a fitted effect of over 50% in size
Summary of the method: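 Compounds dissolved in DMSO are pin-transferred onto ERR reporter cells (2,000 per well) that have settled for 6 h at 37 C. Plates then incubate 18 h at 37 C before ONE-Glo luciferase reagent and a luminescence read 30 min later.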

[6] = qHTS RealTime-Glo MT Cell Viability Assay in HepG2 cells - 24 hour (AID 1224867); note: nearly all actives have a fitted effect of over 50% in size
Summary of the method: (§1)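 HepG2 cells (600/well) were dispensed with RealTime-Glo reagents, incubated 5 h at 37 °C, then treated with compounds in DMSO for up to 40 h. Nonlytic NanoLuc luminescence reflecting viable cells was read at each stated time point.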

[7] = A CellTox Green Cytotoxicity Assay to monitor cytotoxicity in HEK293 cells - 0 hour (AID 1224869); note: nearly all actives have a fitted effect of over 50% in size
Summary of the method: (§2)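 Cells (HEK293, 600/well) and dye reagent are dispensed together. After 5 h at 37 C, 23 nL compound is pinned in. Plates stay at 37 C for 40 h with fluorescence read at 0h, 8h, 16h, 24h, 32h and 40h.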

[8] = qHTS RealTime-Glo MT Cell Viability Assay in HepG2 cells - 40 hour (AID 1224870); note: nearly all actives have a fitted effect of over 50% in size
Summary of the method: (§3)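 HepG2 cells (600/well) mixed with RealTime-Glo MT reagent, settled 5 h at 37 C/5% CO2 before compound addition. Nonlytic NanoLuc luminescence from viable-cell prosubstrate reduction read repeatedly during 40 h treatment at 37 C.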

[9] = A CellTox Green Cytotoxicity Assay to monitor cytotoxicity in HEK293 cells - 40 hour (AID 1224871); note: nearly all actives have a fitted effect of over 45% in size
Summary of the method: as §2

[10] = qHTS RealTime-Glo MT Cell Viability Assay in HEK293 cells - 16 hour (AID 1224872)
Summary of the method: (§4)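 HEK293 cells seeded with NanoLuc/prosubstrate reagent, rested 5 h at 37 C, then dosed and kept at 37 C up to 40 h. Nonlytic real-time luminescence from viable cells read at 0, 8, 16, 24, 32 and 40 h.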

[11] = qHTS RealTime-Glo MT Cell Viability Assay in HepG2 cells - 8 hour (AID 1224873); note: nearly all actives have a fitted effect of over 55% in size
Summary of the method: as §3

[12] = qHTS RealTime-Glo MT Cell Viability Assay in HEK293 cells - 40 hour (AID 1224874); settings: RealTime-Glo luminescence; max response: hits give low values; note: nearly all actives have a fitted effect of over 50% in size
Summary of the method: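 Real-time viability in HEK293: signal arises when living cells convert a prosubstrate for NanoLuc in the medium, so luminescence tracks viable cell number. Compound (23 nL, DMSO) added 5 h post-seeding; kinetic reads at 0–40 h, 37 C.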

[13] = A CellTox Green Cytotoxicity Assay to monitor cytotoxicity in HEK293 cells - 24 hour (AID 1224875); note: series mostly up to about 77 µM; nearly all actives have a fitted effect of over 45% in size
Summary of the method: as §2

[14] = qHTS RealTime-Glo MT Cell Viability Assay in HepG2 cells - 32 hour (AID 1224877); note: nearly all actives have a fitted effect of over 55% in size
Summary of the method: as §1

[15] = A CellTox Green Cytotoxicity Assay to monitor cytotoxicity in HepG2 cells - 24 hour (AID 1224878); note: nearly all actives have a fitted effect of over 45% in size
Summary of the method: (§5)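 Cells and non-lytic dye reagent are dispensed together (600 HepG2 cells/well) and incubated 5 h before DMSO compound transfer. Kinetic fluorescence is then recorded in the same wells during 40 h at 37 C.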

[16] = A CellTox Green Cytotoxicity Assay to monitor cytotoxicity in HepG2 cells - 40 hour (AID 1224879); note: nearly all actives have a fitted effect of over 40% in size
Summary of the method: as §5

[17] = qHTS RealTime-Glo MT Cell Viability Assay in HEK293 cells - 32 hour (AID 1224868)
Summary of the method: as §4

[18] = A CellTox Green Cytotoxicity Assay to monitor cytotoxicity in HepG2 cells - 16 hour (AID 1224876); note: nearly all actives have a fitted effect of over 45% in size
Summary of the method: as §5
% is set by controls: 0 for no effect and ±100 for the full control effect.

OCc1ccco1
inactive: Potency [1] | Potency [2] | outcome [3] | Potency [4] | Potency [5] | outcome [6] | Potency [7] | outcome [8] | Potency [9] | outcome [10] | outcome [11] | max response [12] 1.99% and 6.54% | Potency [13] | outcome [14] | Potency [15] | Potency [16]

CCCCCCCCCCCCCCCCCC(=O)O
inactive: Potency [1] | Potency [2] | outcome [3] | Potency [4] | outcome [6] | Potency [17] | Potency [7] | outcome [8] | Potency [9] | outcome [10] | outcome [11] | max response [12] 2.01% and -1.45% and 0.984% | Potency [13] | Potency [18] | outcome [14] | Potency [15] | Potency [16]

CC12CC1(C)C(=O)N(c1cc(Cl)cc(Cl)c1)C2=O (stereo not given)
inactive: Potency [1] | Potency [2] | outcome [3] | Potency [4] | outcome [6] | Potency [17] | Potency [7] | outcome [8] | Potency [9] | outcome [10] | max response [12] 1.77% and 7.9% | Potency [13] | Potency [18] | outcome [14] | Potency [15] | Potency [16]

Cl[C@H]1OCCO[C@@H]1Cl
inactive: Potency [1] | Potency [2] | outcome [3] | Potency [4] | Potency [5] | outcome [6] | Potency [17] | Potency [7] | outcome [8] | Potency [9] | outcome [10] | outcome [11] | max response [12] 9.41% and 3.91% | Potency [13] | Potency [18] | outcome [14] | Potency [15] | Potency [16]

Cc1ccc(O)c(C)c1
inactive: Potency [1] | Potency [2] | outcome [3] | Potency [4] | Potency [5] | outcome [6] | Potency [17] | Potency [7] | outcome [8] | Potency [9] | outcome [10] | outcome [11] | max response [12] 4.17% and 0.581% | Potency [13] | Potency [18] | outcome [14] | Potency [15] | Potency [16]

N#Cc1ccccn1
inactive: Potency [1] | Potency [2] | outcome [3] | Potency [4] | outcome [6] | Potency [17] | Potency [7] | outcome [8] | Potency [9] | outcome [10] | max response [12] -0.449% and 4.77% | Potency [13] | Potency [18] | outcome [14] | Potency [15] | Potency [16]

CCOP(=S)(OCC)Oc1ccc([N+](=O)[O-])cc1
inactive: Potency [1] | Potency [2] | outcome [3] | Potency [4] | outcome [6] | Potency [7] | outcome [8] | Potency [9] | outcome [10] | outcome [11] | max response [12] -18.1% and -17.8% | Potency [13] | Potency [18] | outcome [14] | Potency [15] | Potency [16]

O=C(O)COc1ccccc1
inactive: Potency [1] | Potency [2] | outcome [3] | Potency [4] | outcome [6] | Potency [17] | Potency [7] | outcome [8] | Potency [9] | outcome [10] | outcome [11] | max response [12] -2.67% and 2.52% and 5.65% | Potency [13] | Potency [18] | outcome [14] | Potency [15] | Potency [16]

OCC(O)CCl (stereo not given)
inactive: Potency [1] | Potency [2] | outcome [3] | Potency [4] | outcome [6] | Potency [17] | Potency [7] | outcome [8] | Potency [9] | outcome [10] | outcome [11] | max response [12] -3.2% and 0.258% | Potency [13] | Potency [18] | outcome [14] | Potency [15] | Potency [16]

ClC(Cl)c1ccccc1
inactive: Potency [1] | Potency [2] | outcome [3] | Potency [4] | Potency [5] | outcome [6] | Potency [7] | outcome [8] | Potency [9] | outcome [10] | max response [12] 4.95% and 0.497% | Potency [13] | outcome [14] | Potency [15] | Potency [16]

CN(C)C(=O)C(c1ccccc1)c1ccccc1
inactive: Potency [1] | Potency [2] | outcome [3] | Potency [4] | outcome [6] | Potency [17] | Potency [7] | outcome [8] | Potency [9] | outcome [10] | max response [12] 1.04% and -0.357% | Potency [13] | Potency [18] | outcome [14] | Potency [15] | Potency [16]

Cc1cccc(N)c1C
inactive: Potency [1] | Potency [2] | outcome [3] | Potency [4] | outcome [6] | Potency [7] | outcome [8] | Potency [9] | outcome [10] | outcome [11] | max response [12] -0.402% and 10.2% | Potency [13] | outcome [14] | Potency [15] | Potency [16]

CNc1cnn(-c2cccc(C(F)(F)F)c2)c(=O)c1Cl
inactive: Potency [1] | Potency [2] | outcome [3] | Potency [4] | outcome [6] | Potency [17] | Potency [7] | outcome [8] | Potency [9] | outcome [10] | max response [12] -24.9% and -29.1% | Potency [13] | Potency [18] | outcome [14] | Potency [15] | Potency [16]

COC(C)(C)CCCC(C)C/C=C/C(C)=C/C(=O)OC(C)C (stereo not given)
inactive: Potency [1] | Potency [2] | outcome [3] | Potency [4] | Potency [5] | outcome [6] | Potency [7] | outcome [8] | Potency [9] | outcome [10] | outcome [11] | max response [12] 0.0106% | Potency [13] | Potency [18] | outcome [14] | Potency [15] | Potency [16]
